According to PubChem BioAssay (NCI):
About 83,000 compounds went through this panel and 20% of them were active in at least one assay; those are over-represented in the sample as a whole.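 Cell lines were cultured in 96-well plates, exposed to a single compound concentration, and assessed for percent growth 48 hours later.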 Unmarked numbers belong to inactive results. The source made the active and inactive calls. Rule for the calls: active = growth percent below 10; inactive = the rest.

Tests used:
Assay in all cases: NCI-60 one-dose screen, 48 h (100 = growth as untreated, 0 = no growth, -100 = all killed)
DU-145 prostate = conditions: 10 µM unless noted
K-562 leukemia = conditions: 10 µM unless noted
MALME-3M melanoma = conditions: 10 µM unless noted
MDA-MB-231 breast = conditions: 10 µM unless noted
SF-268 CNS = conditions: 10 µM unless noted
SF-295 CNS = conditions: 10 µM unless noted
SF-539 CNS = conditions: 10 µM unless noted
UACC-257 melanoma = conditions: 10 µM unless noted
M14 melanoma = conditions: 10 µM unless noted
HT29 colon = conditions: 10 µM unless noted
SNB-75 CNS = conditions: 10 µM unless noted
SNB-19 CNS = conditions: 10 µM unless noted
U251 CNS = conditions: 10 µM unless noted
PC-3 prostate = conditions: 10 µM unless noted
SK-MEL-5 melanoma = conditions: 10 µM unless noted
UACC-62 melanoma = conditions: 10 µM unless noted
LOX IMVI melanoma = conditions: 10 µM
SK-MEL-28 melanoma = conditions: 10 µM unless noted
HCT-15 colon = conditions: 10 µM unless noted
RXF 393 renal = conditions: 10 µM unless noted

Compound	growth (DU-145 prostate)	growth (K-562 leukemia)	growth (MALME-3M melanoma)	growth (MDA-MB-231 breast)	growth (SF-268 CNS)	growth (SF-295 CNS)	growth (SF-539 CNS)	growth (UACC-257 melanoma)	growth (M14 melanoma)	growth (HT29 colon)	growth (SNB-75 CNS)	growth (SNB-19 CNS) [%]	growth (U251 CNS)	growth (PC-3 prostate)	growth (SK-MEL-5 melanoma)	growth (UACC-62 melanoma)	growth (LOX IMVI melanoma)	growth (SK-MEL-28 melanoma)	growth (HCT-15 colon)	growth (RXF 393 renal) [%]
Cc1ccc(Nc2ccc(O)c3c2C(=O)c2c(O)ccc(Nc4ccc(C)cc4)c2C3=O)cc1	124%	115%	102%	110%	114%	104%	96.3%	95%	102%	106%	99.4%	91.6	99.8%	90.7%	91.7%	105%	96.9%	112%		
CCCC[n+]1c(/C=C\c2c(OC)cc(OC)cc2OC)ccc2ccccc21	23%	0.911% (active)	13%	-15.1% (active)	22%	-74.7% (active)	10.3%	-41.5% (active)	9% (active)	-33.5% (active)	-13.2% (active)	19		2.91% (active)	-97.2% (active)	-37.2% (active)	-75.5% (active)	-10.8% (active)	35.1%	
CCCCCCCCCCCCN1C(C)=CS/C1=C\C=C\c1scc(C)[n+]1CCCCCCCCCCCC	43%	4.52% (active)	29.9%	20.2%	40.3%	-21.5% (active)	44.4%	-14.2% (active)	30.5%	11%	34.3%			3.86% (active)	-83.9% (active)	5.41% (active)	25.9%	47.2%		
Nc1ccc(-c2ccc(N)c(S(=O)(=O)O)c2)cc1S(=O)(=O)O	109%	118%	107%	110%	103%	115%	106%	134%	104%	109%	83.1%	101	115%	101%	111%		94.4%	119%	118%	
Oc1c(Cl)cc(Cl)cc1C=NCC1CCC(CN=Cc2cc(Cl)cc(Cl)c2O)CC1 (centres undefined)	104%	66.8%	89.6%		70.9%	98%	89.3%	111%	90.4%	103%	66.9%	79.8	83%	77.6%	94.4%	97.7%	69.6%	89.2%	84.9%	90.9
O=C1C=C(Cl)C(=O)c2ccccc21	118%	24.2%	85.1%	69.1%	93.2%	97.4%	109%	96.2%	107%	119%	71.4%	97.4		81.7%		98.2%		116%	98.9%	
O=C/C=C/c1ccc([N+](=O)[O-])cc1	102%	95.8%	99.6%		98.2%	105%	99.3%	97.7%	93.3%	97.6%	98.9%	95.3	95.5%	98.7%	102%	98.2%	83.8%	113%	105%	116
O=C1C(=O)c2cccnc2-c2ncccc21	-74% (active)	-23.4% (active)	-12.6% (active)	-39.3% (active)	-94.5% (active)	2.62% (active)	-97% (active)	0.671% (active)	-92.6% (active)	-62.9% (active)	-13.3% (active)		-91.5% (active)	-24.5% (active)	-100% (active)		-83.8% (active)	-9.12% (active)	-20.5% (active)	
CC(=O)C1Cc2ccccc2C1=O (centres undefined)	106%	116%	94.3%	98.8%	103%	100%	99.6%	89.8%	109%	104%	70.8%		103%	94.7%	103%		94.4%	115%	108%	
CCC[CH2][Sn]1([CH2]CCC)[O]C2C(CO)OC(n3ccc(N)nc3=O)C2[O]1 (centres undefined)	2.15% (active)	-17.7% (active)	-71.7% (active)	-68.8% (active)	-89.2% (active)		-64.2% (active)	-87.3% (active)	-47.2% (active)	-69.8% (active)	-21.2% (active)	28.4		-11.3% (active)	-72.1% (active)	-89% (active)	-57% (active)	-90.3% (active)	-59.3% (active)	
COC(=O)c1ccc(=O)c2nc3/c(=C/O)c(O)cc(=O)c3[nH]c12	29.5%	7.14% (active)	1.52% (active)	45.3%	14.5%	6.32% (active)	12.6%	5.98% (active)	26.8%	29.4%	12.6%	11.6	7.56% (active)	30.5%	22%	-3.09% (active)	19%	34.2%	10.1%	
COC(=O)c1cc([N+](=O)[O-])cc([N+](=O)[O-])c1Cl	66.1%	15.2%	49.5%	105%		101%	102%	70.4%	20.5%	-85.2% (active)	90.4%	104	9.52% (active)	97%	107%	90.6%	57.7%	108%	-4.09% (active)	91.4
CCCCCCCCCCCC[n+]1ccccc1 (tested in a mixture with another compound)	11.7%	-33.3% (active)	-38.3% (active)	-30.4% (active)	-8.98% (active)	-35.1% (active)	-10.5% (active)	-52.3% (active)	-56.6% (active)	-30.1% (active)	-45.9% (active)			-61.8% (active)	-98.5% (active)	-62.3% (active)	-58.3% (active)	-19.1% (active)	38.5%	
CC1CC(C)(C)OB(OC(C)CC(C)(C)OB2OC(C)CC(C)(C)O2)O1 (centres undefined)	102%	96.1%	111%		102%	105%	104%	94.8%	-55.3% (active)	99.2%	115%	104	94.2%	97.5%	101%	106%	93.7%	104%	104%	116
CCOc1ccc2c(c1)/C(=C\C=C\C1CC(C)C3CC(OCC)CCC3N1CC)CC(C)N2CC (centres undefined)	14.8%	4.61% (active)	-30.1% (active)	13.6%	21.7%		19.5%	-25.2% (active)	14.9%	-33.4% (active)	-0.249% (active)	22.2	6.59% (active)	3.32% (active)	-86.3% (active)	32.5%	16.3%	22.8%	17.8%	
O=C1C=CC(O)=CC1=P(c1ccccc1)(c1ccccc1)c1ccccc1	114%	88.8%	59.5%	81.3%	100%	107%	86.9%		100%	103%	84.2%		92.3%	91.6%	95.7%	83.7%	94.7%	102%		
CCCCCCCCCCCC[N+]1(CCCCCCCCCCCC)CCCC(C)C1 (centres undefined)	-83.8% (active)	-79.1% (active)	-75.1% (active)	-82.6% (active)	-87.7% (active)	-77.1% (active)	-99.6% (active)	-96.2% (active)	-97.3% (active)	-91.8% (active)	-88.3% (active)		-61% (active)	-93.7% (active)	-100% (active)	-77.9% (active)	-80% (active)	-91.2% (active)	-55.6% (active)	
CN(C)c1ccc(/C=C/c2ccnc3ccccc23)cc1	78.1%	25.1%	60.2%	57.4%	70%	31.7%	47.2%	41.9%	44.3%	4.25% (active)	22.4%	51.7	38.3%	53%	33%	34.4%	38.3%	71.8%		
